Inconclusive results are not listed. Activity calls are given as the source filed them. Unless noted, calls come from the whole dose curve; as a rule, active = well fitted curve in the direction sought with a large enough effect in the repeat runs; inconclusive = weak or mixed curves; inactive = no such curve, though single readings can be large; an effect the other way counts as inactive or inconclusive.

Test [1] in a line: qHTS assay to identify small molecule agonists of the RXR signaling pathway - cell viability counter screen (AID 1159529). Note: series mostly up to about 77 µM; nearly all actives have a fitted effect of over 50% in size. The method, boiled down: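 RXR-alpha-UAS-bla HEK 293T cells in medium with 2% charcoal-stripped FBS were pre-incubated 5 hr, then compound-treated 16 hr at 37 C. Viability was read by CellTiter-Glo luminescence in the same wells as the beta-lactamase assay, with tetraoctyl ammonium bromide as positive control.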
(Quantitative high-throughput screening tests each substance at several concentrations.)

The nature of test [2]: qHTS assay to identify small molecule antagonists of the retinoid acid receptor (RAR) signaling pathway - cell viability counter screen (AID 1159551). Note: nearly all actives have a fitted effect of over 35% in size. The method, boiled down:
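Luminescent ATP quantitation (CellTiter-Glo) gave cell viability in C3RL4 cells exposed to test chemicals for 6 h at 37 C alongside 1 uM final retinol.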

The nature of test [3]: qHTS assay to identify small molecule antagonists of the retinoic acid receptor (RAR) signaling pathway (AID 1159552; note: nearly all actives have a fitted effect of over 50% in size). In outline:
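Retinol signaling pathway inhibitors screened in C3RL4 RARE-luciferase reporter cells seeded overnight at 37 C, then compounds added with 1 uM (final) retinol as pathway substrate. After 6 hr at 37 C, luciferase luminescence read after 30 min at room temperature.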

The nature of test [4]: qHTS assay to identify small molecule agonists of the retinoic acid receptor (RAR) signaling pathway (AID 1159553). Note: potency is the fitted concentration of half-maximal effect. The method, boiled down:
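Luminescence from a RARE-driven luciferase reporter in C3RL4 cells served as the read-out, measured after 30 min with detection reagent at room temperature. Compounds in DMSO were applied for 6 hr at 37 C following overnight seeding.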

Test [5] can be described thus: qHTS assay to identify small molecule antagonists of the estrogen related receptor (ERR) signaling pathway from Tox21 library - cell viability counter screen (AID 1224834). Note: nearly all actives have a fitted effect of over 30% in size. The method, boiled down: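 Fluorescence from CellTiter-Fluor gives the viability read-out, taken 30 min after reagent addition. Before that, ERR cells seeded 6 h earlier were incubated with compounds for 17.5 h at 37 C.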

For test [6], the target named is Luciferin 4-monooxygenase (Photinus pyralis) (UniProt P08659). As to the kind of experiment: qHTS assay to identify small molecule inhibitors of firefly luciferase (AID 1224835). Note: series mostly up to about 120 µM; nearly all actives have a fitted effect of over 25% in size. The method, boiled down:
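Biochemical qHTS: compounds run as interplate titrations against purified firefly enzyme, with D-luciferin and ATP each at its KM concentration. Light output recorded by CCD imaging.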

A short description of test [7]: qHTS assay to identify small molecule agonists of the constitutive androstane receptor (CAR) signaling pathway - cell viability counter screen (AID 1224836). Note: series mostly up to about 92 µM; nearly all actives have a fitted effect of over 45% in size. The method, boiled down:
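HepG2 cells stably carrying hCAR and a CYP2B6-2.2kb reporter; 15-concentration compounds plus PK11195 (final 0.75 uM), 23 hr at 37 C/5% CO2. Viability read by CellTiter-Fluor fluorescence.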

A short description of test [8]: qHTS assay to identify small molecule antagonists of the constitutive androstane receptor (CAR) signaling pathway - cell viability counter screen (AID 1224837). Note: series mostly up to about 92 µM; nearly all actives have a fitted effect of over 45% in size. In outline:
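HepG2-CYP2B6-hCAR cells, 2500/well, 4 hr pre-incubation; compound titration, 15 conc.; CITCO 50 nM final; 23 hr, 37 C/5% CO2; CellTiter-Fluor, fluorescence intensity.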

Test [9] has as its target Nuclear receptor subfamily 1 group I member 3 (Homo sapiens) (UniProt Q14994). As to the kind of experiment: qHTS assay to identify small molecule antagonists of the constitutive androstane receptor (CAR) signaling pathway (AID 1224838).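 Note: HepG2 cells stably expressing hCAR with CYP2B6 luciferase reporter stimulated by CITCO; nearly all actives have a fitted effect of over 40% in size.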 The method, boiled down:
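HepG2-CYP2B6-hCAR cells; 4 h pre-incubation; cpd (15 conc) + CITCO 50 nM final; 24 h, 37 C/5% CO2; ONE-Glo, luminescence.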

Test [10] shares this target. As to the kind of experiment: qHTS assay to identify small molecule agonists of the constitutive androstane receptor (CAR) signaling pathway (AID 1224839). Note: nearly all actives have a fitted effect of over 15% in size. Note: potency is the fitted concentration of half-maximal effect. In outline: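 HepG2 cells stably co-transfected with hCAR and a CYP2B6-2.2kb luciferase reporter; compounds at 15 concentrations with 0.75 uM PK11195 present. After 24 hr at 37 C, luciferase read by ONE-Glo luminescence.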

The nature of test [11]: qHTS assay to identify small molecule antagonists of the estrogen related receptor signaling pathway with the pleiotropic PPARgamma coactivator (PGC) from Tox21 10K library - cell viability counter screen (AID 1224840; active = well fitted cell-killing curve with a large enough effect in the repeat runs, not every such curve was filed as active; note: nearly all actives have a fitted effect of over 40% in size). The method, boiled down: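 PGC/ERR cells, 2,000/well; 6 h pre-incubation 37 C/5% CO2; cpd in DMSO via pin tool; 17.5 h 37 C; CellTiter-Fluor, 30 min; fluorescence.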

Test [12] concerns the target Thyrotropin receptor (Homo sapiens) (UniProt P16473). As to the kind of experiment: qHTS assay to identify small molecule agonists of the thyroid stimulating hormone receptor (TSHR) signaling pathway (AID 1224843; calls by dose curve; note: nearly all actives have a fitted effect of over 45% in size; note: potency is the fitted concentration of half-maximal effect). In outline:
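TSHR-HEK293 cells in agonist mode, 30 min room-temperature step, then cAMP measured by competitive HTRF (cAMP-d2 with anti-cAMP cryptate) after 1 h at room temperature. Tested at 15 concentrations in triplicate.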

Test [13] in a line: qHTS assay to identify small molecule agonists of the hypoxia (HIF-1) signaling pathway - cell viability counter screen (AID 1224844; calls by dose curve; note: nearly all actives have a fitted effect of over 50% in size). The method, boiled down:
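ME-180 HRE-bla cells, 2,000/well, 0.5% dialyzed FBS; 5 hr settle, 17 hr compound at 37C/5% CO2; CCF4-AM reporter read first, then CellTiter-Glo luminescence after 30 min RT.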

Test [14] can be described thus: qHTS assay to identify small molecule antagonists of the estrogen related receptor signaling pathway with the pleiotropic PPARgamma coactivator (PGC) from Tox21 10K library (AID 1224841; call rule not given here; note: series mostly up to about 92 µM; actives are mostly falling curves and most rising ones were filed inactive; nearly all actives have a fitted effect of over 50% in size). The method, boiled down: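 PGC/ERR cell line, 2,000 cells/well; 6 h pre-incubation 37 C/5% CO2; compounds (DMSO) pinned in; 18 h, 37 C; One-Glo, 30 min RT; luminescence.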
Test [15] can be described thus: qHTS assay to identify small molecule agonists of the estrogen related receptor signaling pathway with the pleiotropic PPARgamma coactivator (PGC) from Tox21 10K library (AID 1224842). Note: nearly all actives have a fitted effect of over 15% in size. The method, boiled down: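 PGC/ERR reporter cell line, 2,000 cells per well, incubated 6 h at 37 C before 23 nL compound in DMSO was added. After 18 h at 37 C, One-Glo luminescence read following 30 min at room temperature.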

Thyrotropin receptor (Homo sapiens), sequence (P16473 whole entry, looked up): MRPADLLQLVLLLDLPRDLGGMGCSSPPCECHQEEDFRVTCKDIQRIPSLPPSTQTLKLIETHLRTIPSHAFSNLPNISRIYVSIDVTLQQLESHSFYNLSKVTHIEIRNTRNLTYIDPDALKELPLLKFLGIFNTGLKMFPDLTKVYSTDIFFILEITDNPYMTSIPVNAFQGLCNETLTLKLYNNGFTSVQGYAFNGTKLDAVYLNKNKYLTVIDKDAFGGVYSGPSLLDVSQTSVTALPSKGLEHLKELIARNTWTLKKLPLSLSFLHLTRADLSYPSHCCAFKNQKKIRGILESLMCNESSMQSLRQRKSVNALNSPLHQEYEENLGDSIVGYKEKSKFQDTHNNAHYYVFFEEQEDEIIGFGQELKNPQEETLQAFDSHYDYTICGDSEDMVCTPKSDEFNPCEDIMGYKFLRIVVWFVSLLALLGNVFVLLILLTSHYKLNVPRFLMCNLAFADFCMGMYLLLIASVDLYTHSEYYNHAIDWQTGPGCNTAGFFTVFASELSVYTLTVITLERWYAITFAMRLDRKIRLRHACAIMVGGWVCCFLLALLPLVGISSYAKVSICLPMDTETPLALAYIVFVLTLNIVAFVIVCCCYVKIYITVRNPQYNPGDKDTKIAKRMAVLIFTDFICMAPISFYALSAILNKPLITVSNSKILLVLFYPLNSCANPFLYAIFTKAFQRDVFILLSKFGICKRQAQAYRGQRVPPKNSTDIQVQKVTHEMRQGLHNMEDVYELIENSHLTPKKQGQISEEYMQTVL
Luciferin 4-monooxygenase (Photinus pyralis), sequence (P08659 whole entry, looked up): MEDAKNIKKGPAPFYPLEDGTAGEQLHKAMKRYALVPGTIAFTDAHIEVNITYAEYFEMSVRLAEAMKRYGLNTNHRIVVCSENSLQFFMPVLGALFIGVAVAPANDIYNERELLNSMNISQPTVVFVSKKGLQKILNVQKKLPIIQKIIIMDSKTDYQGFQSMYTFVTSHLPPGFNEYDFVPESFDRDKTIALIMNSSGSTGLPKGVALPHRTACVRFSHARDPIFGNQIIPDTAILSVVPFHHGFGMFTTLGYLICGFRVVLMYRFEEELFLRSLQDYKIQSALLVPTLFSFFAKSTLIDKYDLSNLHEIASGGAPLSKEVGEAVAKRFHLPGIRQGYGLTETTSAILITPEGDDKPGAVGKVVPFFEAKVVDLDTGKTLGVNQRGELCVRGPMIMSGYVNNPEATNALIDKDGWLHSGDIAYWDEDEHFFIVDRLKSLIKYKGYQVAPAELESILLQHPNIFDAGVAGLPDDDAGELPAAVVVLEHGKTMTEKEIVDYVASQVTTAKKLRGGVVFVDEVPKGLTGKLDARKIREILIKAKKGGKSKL
Nuclear receptor subfamily 1 group I member 3 (Homo sapiens), sequence (Q14994 whole entry, looked up): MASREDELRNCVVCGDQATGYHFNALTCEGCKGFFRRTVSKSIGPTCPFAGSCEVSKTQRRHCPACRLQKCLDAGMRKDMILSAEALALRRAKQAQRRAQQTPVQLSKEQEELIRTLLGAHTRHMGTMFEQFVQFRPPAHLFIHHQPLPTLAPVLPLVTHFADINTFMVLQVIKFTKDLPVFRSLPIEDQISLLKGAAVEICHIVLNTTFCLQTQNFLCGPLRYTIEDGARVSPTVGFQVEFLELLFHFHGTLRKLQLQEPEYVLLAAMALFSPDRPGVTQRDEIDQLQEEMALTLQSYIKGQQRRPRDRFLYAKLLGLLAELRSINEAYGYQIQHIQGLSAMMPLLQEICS

Turning to `CCN(CC)C(C)C(=O)c1ccccc1` (configuration not stated), the Potency result in [1], in test [2], in test [3], in test [4], in test [5] and in test [6] was “inactive” each time. The Potency entry in [7], in [8], in test [9], in test [10], in [11] and in [12] was “inactive” each time. In test [13], the Potency entry is “inactive”.

`COP(=S)(OC)Oc1c(Cl)cc(C)cc1Cl`: the Potency result in test [1], in test [2], in test [3], in test [4], in test [5] and in [7] was “inactive” each time. The Potency entry in [8], in test [11], in test [14] and in test [13] was “inactive” throughout. For the same compound, the Potency in [10] was 27.3 µM (active). The outcome in test [15] was inactive.

For the compound `CSc1ccc(C(=O)C(C)(C)N2CCOCC2)cc1`, the Potency entry in test [1], in test [2], in [3], in [4], in [5] and in [6] was “inactive” each time. Further, the Potency entry in test [7], in test [8], in [9], in test [11] and in test [13] was “inactive” in each case. The Potency in test [10] is 30.6 µM (active); in test [12], 2.73 µM (active). Besides, the result in [15] was inactive.

For `CC(COc1ccc(Oc2ccccc2)cc1)Oc1ccccn1` (configuration not stated), the Potency entry in [1], in test [2], in test [3], in [5], in [7] and in [8] was “inactive” each time. For the same compound, the Potency result in [9], in test [11], in [14] and in [13] was “inactive” in each case. Further, the Potency in test [4] was 13.7 µM (active); in test [10], 54.4 µM (active).

On to `COC(C)(C)C`, for which the Potency entry in test [1], in test [2], in [3], in test [4], in test [5] and in test [6] was “inactive” throughout. Besides, the Potency result in test [7], in [8], in test [11], in [12] and in test [13] was “inactive” in each case.

Regarding `CC(=O)CC(c1ccc(Cl)cc1)c1c(O)c2ccccc2oc1=O` (configuration not stated), the Potency result in [1], in test [2], in [4], in test [5], in test [6] and in test [7] was “inactive” each time. Besides, the Potency entry in test [8], in [11] and in test [12] was “inactive” in each case.

On to `O=C(Nc1ccccc1)c1ccccc1I`, for which the Potency entry in test [1], in test [2], in [3], in test [5], in [6] and in test [7] was “inactive” each time. Moreover, the Potency entry in [8], in test [11], in [12] and in test [13] was “inactive” each time. The Potency in test [10] is 61.1 µM (active).

`C=CC1CC=CCC1` (configuration not stated): the Potency result in test [1], in [2], in test [4], in test [5], in test [6] and in test [7] was “inactive” throughout. Moreover, the Potency result in test [8], in test [9], in test [10], in test [11], in test [12] and in test [13] was “inactive” throughout.

For `C#CCN1C(=O)COc2cc(F)c(N3C(=O)C4=C(CCCC4)C3=O)cc21`, the Potency result in test [1], in test [2], in test [4], in test [5], in [6] and in test [7] was “inactive” each time. In addition, the Potency entry in test [8], in test [9], in test [11], in test [12] and in [13] was “inactive” in each case. Besides, the Potency in test [10] is 48.6 µM (active). The result in test [15] was inactive.

Take `C[C@@H]1CN(C2CCC(C#N)(c3ccc(F)cc3)CC2)CC[C@]1(C(=O)O)c1ccccc1` (some centres not stated): the Potency result in [1], in test [2], in test [5], in [6], in test [7] and in [8] was “inactive” in each case. For the same compound, the Potency entry in test [9], in test [10], in test [11], in test [14] and in test [12] was “inactive” in each case. Besides, in test [15], the call was inactive.

`CCC(C)n1c(=O)[nH]c(C)c(Br)c1=O` (configuration not stated): the Potency result in test [1], in test [2], in test [5], in [6], in test [7] and in test [8] was “inactive” in each case. Moreover, the Potency entry in [9], in test [10], in test [11], in test [14], in test [12] and in test [13] was “inactive” throughout. Further, the outcome in test [15] was inactive.

(Values after PubChem BioAssay (Tox21).)
